Records with an inconclusive call do not appear. Active and inactive are the calls of the source. Calls come from the whole dose curve; as a rule, active = well fitted inhibition curve with a large enough effect; inconclusive = small, poorly fitted or top-dose-only effect; inactive = flat fitted curve, though single readings scatter.
Assays:
Assay in all cases: qHTS profiling for inhibitors of Plasmodium falciparum proliferation (AID 504749); note: nearly all actives have a fitted effect of over 60% in size
Settings in all cases: P. falciparum in erythrocytes, SYBR Green DNA, 72 h; series mostly up to 28.7 µM
CP266 = tested on: CP266
How it was run: (§1)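 Each compound contacts P. falciparum-infected red blood cells for 72 h at 37 C; lysis buffer (Tris, EDTA, saponin, Triton X, SYBR Green I) is added and fluorescence measured next morning; values normalized to controls.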

CP268 = tested on: CP268
How it was run: as §1

CP269 = tested on: CP269
How it was run: as §1

CP286 = tested on: CP286
How it was run: as §1

CP291 = tested on: CP291
How it was run: as §1

CP297 = tested on: CP297
How it was run: as §1

CP305 = tested on: CP305
How it was run: as §1

CP315 = tested on: CP315
How it was run: as §1

CP325 = tested on: CP325
How it was run: as §1

CP329 = tested on: CP329
How it was run: as §1

Measured: Potency

NNc1nnc(NN)c2ccccc12
inactive: all assays above

CC(CSC(=O)c1ccccc1)C(=O)N1C[C@@H](Sc2ccccc2)C[C@H]1C(=O)O (some centres undefined)
inactive: all assays above

Cc1c(C(=O)NCCO)[n+](=O)c2ccccc2n1[O-]
inactive: all assays above

Nc1ncnc2c1ncn2[C@@H]1O[C@H](COP(=O)(O)O)[C@@H](O)[C@H]1O
inactive: all assays above

Cc1cccc(C)c1NC(=O)CC12CCCN1CCC2
inactive: all assays above

COC(=O)c1cccnc1
inactive: all assays above

CC(N)CCCC(C)(C)O (centres undefined)
inactive: all assays above

CCCC(O)C(CC)CO (centres undefined)
inactive: all assays above

O=c1[nH]c2cc(C(F)(F)F)c(N3CCOCC3)cc2n(CP(=O)(O)O)c1=O
inactive: all assays above

CC(O)CCCCn1c(=O)c2c(ncn2C)n(C)c1=O (centres undefined)
inactive: all assays above

OCc1ccc(Cl)cc1Cl
inactive: all assays above

O=C(O)c1cc(=O)c2ccccc2o1
inactive: all assays above

Cc1cccc(C(=O)O)c1O
inactive: all assays above

CC(=O)OCC(COC(C)=O)OC(C)=O
inactive: all assays above

COc1cc(O)cc(O)c1
inactive: all assays above

CC(C)CCOC(=O)c1ccc(N(C)C)cc1
inactive: all assays above

O=C(O)Cc1ccc(CCNS(=O)(=O)c2ccc(Cl)cc2)cc1
inactive: all assays above

CC(=O)OC[C@H]1O[C@@](COC(C)=O)(O[C@H]2O[C@H](COC(C)=O)[C@@H](OC(C)=O)[C@H](OC(C)=O)[C@H]2OC(C)=O)[C@@H](OC(C)=O)[C@@H]1OC(C)=O
not listed: CP329
inactive: all other assays above

CCc1cccc(CC)c1NC(=O)CN(CC(=O)O)CC(=O)O
inactive: all assays above

NCC1CCC(C(=O)Oc2ccc(CCC(=O)O)cc2)CC1 (centres undefined)
inactive: all assays above

CCCNC(C)(C)COC(=O)c1ccccc1
inactive: all assays above

COc1cc(C(=O)NCCCCCC(=O)O)cc(OC)c1OC
inactive: all assays above

NCc1ccc(S(N)(=O)=O)cc1
inactive: all assays above

CC(=O)Oc1cccc(O)c1
inactive: all assays above

NS(=O)(=O)c1cc2c(cc1C(F)(F)F)NCNS2(=O)=O
inactive: all assays above

O=C(O)c1ccc(OCCCOc2ccc(C(=O)O)cc2)cc1
inactive: all assays above

O=C(/C=C/c1ccccc1)OCc1ccccc1
inactive: all assays above

O[C@@H]1CO[C@H]2[C@@H]1OC[C@@H]2O
inactive: all assays above

CC(C)C[C@@H](N)C(=O)O
inactive: all assays above

CC(=O)Nc1cccc(O)c1
inactive: all assays above

CCOC(=O)[C@H](CCc1ccccc1)N[C@@H](C)C(=O)N1CCC[C@H]1C(=O)O
inactive: all assays above

CCCOC(=O)c1ccc(N)cc1
inactive: all assays above

CNCc1ccccc1
inactive: all assays above

O=C(O)CNC(=O)c1ccccc1I
inactive: all assays above

CC(=O)NCc1c(I)c(NC(C)=O)c(I)c(C(=O)O)c1I
inactive: all assays above

CC[N+](CC)(CC(=O)Nc1c(C)cccc1C)Cc1ccccc1
inactive: all assays above

Cc1ncc(CO)c(CN)c1O
inactive: all assays above

Cc1ccc(S(=O)(=O)NC(=O)NC2CCCCCCC2)cc1
inactive: all assays above

Cc1ccccc1N=Nc1ccc(N=Nc2c(O)ccc3ccccc23)c(C)c1
inactive: all assays above

FC(F)(F)C(Cl)Br (centres undefined)
inactive: all assays above

CC(C)=CCC/C(C)=C/CO
inactive: all assays above

CCCCCCCC(=O)OCC(O)CO (centres undefined)
inactive: all assays above

O=c1[nH]c(=O)c2ccccc2o1
inactive: all assays above

O=C(Cn1ccnc1[N+](=O)[O-])NCc1ccccc1
inactive: all assays above

CCCCCCCCCCCCCCCCCCO
inactive: all assays above

NS(=O)(=O)c1ccc(C(=O)O)cc1
inactive: all assays above

O=S1(=O)OC(c2ccc(O)cc2)(c2ccc(O)cc2)c2ccccc21
inactive: all assays above

COc1ccc(C(=O)N2CCN(CC(=O)N3CCOCC3)CC2)cc1
inactive: all assays above

O=C(CCBr)N1CCN(C(=O)CCBr)CC1
inactive: all assays above

NNC(=O)CP(=O)(c1ccccc1)c1ccccc1
inactive: all assays above

CCOC(=O)c1cccnc1
inactive: all assays above

Reference: PubChem BioAssay (NCATS)
